What is called inhibition is the change of the read-out against control, counted positive when it falls.

The whole screen tested about 280,000 compounds, of which about 1,700 (0.61%) were called active. The sample holds actives, similar compounds and a random draw of the others, so the mix is not that of the screen. Unmarked numbers belong to inactive results. Rule as the data show it: active = inhibition mostly above about 24% (no sharp cut-off); inactive = mostly below about 32%.

This test in a line: NALP1 inflammasome inhibitors in reconstituted yeast, colorimetric, S. cerevisiae, triplicate retest (AID 2071). Particulars: S. cerevisiae NALP1/ASC/caspase-1 growth, X-gal OD620, 72 h, stronger effect = higher value; at 10 µM unless noted.

For `O=C(CN1CCN(C(=O)C2CCCO2)CC1)Nc1c(Cl)cccc1Cl` (stereo not drawn), the inhibition was 17.6%.

`Cc1nc(Cl)c(C#N)c2c1CCCC2`: the inhibition is 41.9% (active). On to `COc1ccc(N2C(=O)C3CCCN3C2c2cccc(OC)c2)cc1` (stereo not drawn), for which the inhibition is -8.3%.

Consider `COc1ccc(CCNC(=O)C(=O)NCC2OCCN2S(=O)(=O)c2cccs2)cc1OC` (stereo not drawn), for which the inhibition was 0.8%. To `CC(=O)c1ccc(NC(=S)NC(=O)CC(C)C)cc1` belongs 27.8%; to `COc1ccccc1C(=O)COC(=O)CNS(=O)(=O)c1ccc(NC(C)=O)cc1`, 16.9%; to `Cc1ccc(NC(=O)c2cc3ccccc3o2)cc1`, 8.6%. To `O=C(NCC(=O)N1CCN(c2ncc(C(F)(F)F)cc2Cl)CC1)c1ccc(Br)o1` belongs 6.1%; to `COc1cc(C2C(C(=O)c3ccc(C)o3)=C(O)C(=O)N2Cc2cccnc2)ccc1O` (stereo not drawn), -2.8%. To `COc1cccc(CNc2ncc(-c3ccccc3)n2C)c1` belongs -8.5%. In the case of `COc1ccc(N2C(=O)C3CCCN3C2c2cc(OC)c(OC)cc2OC)cc1` (stereo not drawn), the inhibition was 41.6% (active). To `Cc1ccc(-n2ncc(C(=O)NC3CC3)c2C2CCN(C(=O)OC(C)(C)C)CC2)c(C)c1` belongs -2.6%; to `CC(C)(C)NC(=O)NCc1ccco1`, 41.4% (active); to `Cc1cc(NC(=O)c2ccccc2C)no1`, 17%. To `O=C(NCc1ccc(Cl)cc1)C1CCN(S(=O)(=O)c2cccs2)CC1` belongs 4%; to `O=C(Nc1nnc(C2CC2)s1)c1cc(Cl)sc1Cl`, 5.9%.

As for `CCOCCCNC(=O)C(NC(=O)c1ccccc1O)c1ccccc1` (stereo not drawn), the inhibition was -7.8%. To `CCCCNC(=O)CSc1nc2n[nH]c(C)c2c(=N)n1-c1cccc(Cl)c1C` belongs -3.5%.

Take `CC(C)Cc1nc(Cl)c(C#N)c2c1CCC2`: the inhibition was 8%. To `Cc1nc(NCCN)c(C#N)c2c1COC(C)(C)C2` belongs 8.1%; to `Cn1c(SCC(=O)C(C)(C)C)nnc1-c1ccccn1`, 43.3% (active). On to `O=C(NCc1cccs1)C1CCN(S(=O)(=O)c2ccc(Cl)cc2)CC1`, for which the inhibition is 23.6% (active). To `O=C(NCCCc1ccccc1)C(=O)NCC1OCCN1S(=O)(=O)c1ccccc1` (stereo not drawn) belongs -4.3%. For the compound `O=C(CN1CCCCCC1)Nc1ccc(Br)cc1[N+](=O)[O-]`, the inhibition was -4.1%. To `CCn1c(SCC(=O)NC2CC2)nnc1-c1ccccn1` belongs 20%; to `CCc1ccc(/C=N/NC(=O)c2nnn(-c3nonc3N)c2CN2CCc3ccccc32)cc1`, 0%. To `CCOCCCNC(=O)C(NC(=O)CNC(=O)c1ccccc1)c1ccc(C)cc1` (stereo not drawn) belongs 38.2% (active); to `O=C(NCc1cccs1)C1CCN(S(=O)(=O)c2ccc3c(c2)OCCO3)CC1`, -1.6%.

Take `CC1(C)Cc2cccc(OCC(=O)NCc3ccccc3)c2O1`: the inhibition was -5.5%. In the case of `COCc1c(N)c(C)nc(Cl)c1C#N`, the inhibition was -22.9%.

`CN(c1ccc(O)cc1)c1nc(-c2cccnc2)cs1`: the inhibition was 12.3%.

Regarding `Cc1[nH]n(C(N)=S)c(=O)c1N=Nc1ccc(Cl)cc1Cl`, the inhibition was 0.4%. To `CCCCNC(=O)CSc1nnc(-c2ccco2)n1C` belongs 10.9%; to `Cc1ccc(-n2c(SCC(=O)NCCC3=CCCCC3)nc3n[nH]c(C)c3c2=N)cc1Cl`, 39.4% (active). To `COc1cccc(-n2c(SCC(=O)NC3CCCCC3)nc3n[nH]c(C)c3c2=N)c1` belongs -7.2%; to `FC(F)(F)c1nnc2c3ccccc3c(Cl)nn12`, 2.1%; to `O=C(Nc1ccc(C(=O)N2CCOCC2)cc1)Nc1cccc(C(F)(F)F)c1`, -1.5%. To `Cc1ccccc1NC(=O)NCc1ccco1` belongs 23.9%; to `Cc1ccccc1C(=O)NC(=S)NC1CC1`, 12.2%; to `COc1ccc(NCCc2ccccn2)cc1`, 8.9%.

As to `CCOCCCNC(=O)C(NC(=O)Cc1c[nH]c2ccccc12)c1ccc(OC)cc1` (stereo not drawn), the inhibition is 6.3%.

In the case of `COc1cccc(NC(=O)[C@H](Cc2c[nH]c3ccccc23)NC(=O)[C@@H]2Cc3ccccc3CN2)c1`, the inhibition is 17.2%.

Turning to `COc1ccc(-n2nc(C(=O)NCC(=O)N3CCN(c4ccccc4OC)CC3)c3ccccc3c2=O)c(OC)c1`, the inhibition was 20.4%. To `COc1ccc(-c2c(C#Cc3ccccc3)c3ccccc3n2C)cc1` belongs 15.3%.

For the compound `Cc1ccc(S(=O)(=O)N2CCN=C2SCc2c(F)cccc2Cl)cc1`, the inhibition was 14.5%. Consider `Cc1nc(NCc2ccccc2)c(C(N)=O)c2c1COC(C)(C)C2`, for which the inhibition was 37.7% (active). To `CC(=O)Nc1ccc(NC(=O)CS(=O)(=O)c2cn(CC(=O)N3CCCCC3)c3ccccc23)cc1` belongs 5.8%; to `COc1ccc(C2C(C(C)=O)=C(O)C(=O)N2CCc2c[nH]c3ccccc23)cc1` (stereo not drawn), 5.6%; to `COc1ccc(N(C)C(=O)C2CCN(S(=O)(=O)c3cccc4nsnc34)CC2)cc1`, 9.7%. To `CCOCCCNC(=O)C(NC(=O)c1ccc(=O)[nH]c1)c1ccc(C)cc1` (stereo not drawn) belongs -4%; to `Cn1c(SCC(=O)c2cccs2)nnc1-c1ccco1`, 14.7%; to `C=CS(=O)c1sc(Cl)c(N2CCOCC2)c1[N+](=O)[O-]` (stereo not drawn), 37.6% (active).

Take `CCOCCCNC(=O)C(NC(=O)c1ccc(=O)[nH]c1)c1ccc(Cl)cc1` (stereo not drawn): the inhibition is 38.8% (active).
